As a reminder, the inhibition is the drop in the measured response relative to a control, in per cent.

About 2,900 (47%) of roughly 6,200 compounds were called active. So high a share suggests a set chosen from earlier hits. The list shows a part of the results. Unmarked numbers belong to inactive results. Rule as the data show it: active = inhibition above about 50%; inactive = the rest.

This assay in a line: Mycobacterium tuberculosis growth inhibition, primary screen (AID 1259343). Conditions: inhibition: at 10 µM, hits give high values; outcome: 10 uM.
As for `CCOC(=O)CCCCCCCCCCCCC1C=CCC1` (centres undefined), the inhibition is -30.7%.

As to `CCCCCOc1cc(C)ccc1S(=O)(=O)N1CCCC1`, the inhibition was 41.6%.

For the compound `O=C(c1ccc2c(c1)OCO2)C1CCCN(Cc2c(F)cccc2Cl)C1` (centres undefined), the inhibition is -16.5%.

For `NC1=NN(c2ccccc2)CC1`, the inhibition is 82.6% (active).

Regarding `CS(=O)(=O)NCc1cccc(-c2ccc(C#N)s2)c1`, the inhibition is 2.92%.

`CC(=O)NC(C)C(=O)Nc1cccc(Sc2ccccc2)c1` (centres undefined): the inhibition is 62.7% (active).

For the compound `Cc1nc(Cl)cc(NC(C)c2ccc(Cl)c(Cl)c2)n1` (centres undefined), the inhibition was 6.72%.

Regarding `S=c1[nH]cc(-c2ccc(Cl)cc2)o1`, the inhibition was -9.85%.

In the case of `O=C(COc1ccc(F)cc1)NCCc1ccc(OC(F)F)cc1`, the inhibition was 90.5% (active).

Turning to `COc1cccc(CC(=O)Nc2ccc3c(c2)CCC3)c1`, the inhibition was -43.3%.

As for `O=C(Nc1ccc(Oc2ccccc2)nc1)C1CCN(C(=O)C2=CCCC2)CC1`, the inhibition is 44%.

On to `Cc1ccc(NC(=O)Cc2ccc(OC(F)F)cc2)cc1F`, for which the inhibition was 48.2%.

Regarding `CC1CCc2c(sc3nc(C(C)N4CCOCC4)[nH]c(=O)c23)C1` (centres undefined), the inhibition is 49.6%.

`CCOc1cc(Cl)ccc1NC(=O)Nc1cccnc1`: the inhibition was 32%.

Turning to `Cc1ccc(CC2CCCN(c3cn[nH]c(=O)c3Cl)C2)cc1` (centres undefined), the inhibition is 41.4%.

With `Nc1nc(Cl)cc(N2CCN(Cc3ccc4c(c3)OCCO4)CC2)n1`, the inhibition was 6.34%.

Take `CN(Cc1ccsc1)C(=O)c1cccc2c(=O)c3ccccc3[nH]c12`: the inhibition was 43.6%.

For `CC(C)(C)c1ccc2c(c1)OCC(C(=O)Nc1nc(-c3ccncc3)cs1)O2` (centres undefined), the inhibition was 84.6% (active).

Turning to `CC(C)c1cccc(-c2nc3c(NCc4ccccn4)nccc3[nH]2)c1`, the inhibition was 82.7% (active).

In the case of `CCCc1cc(=O)[nH]c(-n2nc(C)cc2NC(=O)/C=C/c2ccc(OC)c(OC)c2)n1`, the inhibition is 102% (active).

`Cc1cc(=O)[nH]c(-n2nc(C3CC3)cc2NC(=O)C23CC4CC(CC(C4)C2)C3)n1`: the inhibition is 99.1% (active).

Regarding `CC(C)n1c(CCC(=O)O)ccc1-c1ccc(Br)cc1`, the inhibition is 50.3% (active).

Take `COc1ccc(CN(Cc2ccco2)CC(O)COc2ccc(Cl)cc2)cc1` (centres undefined): the inhibition was 6.76%.

As for `COc1ccc(NC(=O)CSc2cc(C)ccc2C)cc1Cl`, the inhibition is 88.7% (active).

`O=C(Nc1ccc(-c2ccco2)cc1)C1CCCN(Cc2coc3ccccc3c2=O)C1` (centres undefined): the inhibition is 31.3%.

Take `CC(C)OC(=O)c1ccc(NC(=O)CCCC(=O)O)cc1`: the inhibition is 50.8% (active).

For the compound `CN=c1scc(C)n1N=C(C)c1cccc(F)c1`, the inhibition is 15.2%.

For the compound `O=c1cc(C(F)(F)F)c2ccc(OS(=O)(=O)c3ccc(F)c(F)c3)cc2o1`, the inhibition was 1.62%.

Regarding `CCc1nnc(NS(=O)(=O)c2ccccc2Cl)s1`, the inhibition is 80.2% (active).

Take `S=C1Nc2ccccc2C2CC=NN12` (centres undefined): the inhibition is 55.7% (active).

As for `CCN(c1ccc(C(=O)Nc2ccncc2)cc1)C(C)C`, the inhibition was 8.43%.

With `O=C(CSCCO)Nc1ccc(Cl)c(Br)c1`, the inhibition was 93.2% (active).

In the case of `c1ccc(-n2nnnc2SCCNc2nc3ccccc3[nH]2)cc1`, the inhibition is 42.9%.

On to `COc1ccc(-c2cc3nc(C)cc(NC(C)c4ccccc4)n3n2)cc1OC` (centres undefined), for which the inhibition is 26.1%.

Regarding `CC1CC1C(=O)Nc1ccc(-n2nccc2C(F)(F)F)cc1` (centres undefined), the inhibition is 40%.

Take `CCCCN=C1SCC(c2cc(C)n(Cc3ccco3)c2C)=NN1C`: the inhibition is 44%.

Regarding `COc1cc(C(=O)NS(=O)(=O)c2ccc(Cl)cc2)ccc1OC(C)C`, the inhibition is 28.1%.

Consider `COC(=O)c1ccc(NC(=O)N2CCCC(C(=O)c3sccc3C)C2)cc1` (centres undefined), for which the inhibition was -5.44%.

On to `O=[N+]([O-])c1ccc(C=NNc2ccnc3cc(Cl)ccc23)o1`, for which the inhibition is 99.4% (active).

On to `Cc1cccc(OCCC(=O)Nc2ccc3c(c2)oc(=O)n3C)c1C`, for which the inhibition was 15.8%.

Take `Oc1ccc(C2=CCN(c3nnc(Br)s3)CC2)cc1`: the inhibition is 95.1% (active).

For `CCCc1cc(=O)[nH]c(-n2nc(C)cc2NC(C)=O)n1`, the inhibition was 99.8% (active).

As for `CCOC(=O)C1CSC(Cc2ccc(OCc3ccc([N+](=O)[O-])cc3)cc2)N1` (centres undefined), the inhibition is 66% (active).

As for `Cc1cccc(OCCNC(=O)c2c(NC(=O)C3CC3)sc(C)c2C)c1`, the inhibition is 20.2%.

With `CC(=O)C1=C(C(F)(F)F)N(C)C(=S)N(C)C1c1ccccc1` (centres undefined), the inhibition was 70% (active).

For the compound `Cc1ccc(-c2c[nH]n3c(=O)cc(C(C)(C)C)nc23)cc1`, the inhibition is 98.8% (active).

Take `Cc1ccc(-c2nc(COC(=O)c3cc(Cl)c[nH]3)cs2)cc1`: the inhibition is 34.1%.

Regarding `c1ccc(-c2noc(N3CCCCC3)c2CNCc2ccc3c(c2)OCO3)cc1`, the inhibition was 83.5% (active).

For `CCCC(=O)NC(=S)Nc1ccc2nn(-c3ccccc3)nc2c1`, the inhibition is 79.1% (active).

Consider `COC(=O)c1ccc(NC(=O)Cc2cc(-c3cc4ccccc4o3)on2)cc1`, for which the inhibition was 84% (active).

With `OCC1(Cc2ccccc2)CCCN(Cc2ccc(OC(F)(F)F)cc2)C1` (centres undefined), the inhibition is 20.7%.

Take `Fc1ccc(NN=Cc2ccccn2)c(F)c1`: the inhibition is 103% (active).

Turning to `CC(C)C(=O)N1CCC(NC(=O)c2cc(C3CC3)on2)CC1`, the inhibition is -6.02%.

Take `CC(C)(C#N)C(=O)Nc1cc(-c2ccccc2F)no1`: the inhibition was 88.7% (active).

`COc1ccc(NC(=O)c2ccc3c(c2)NC(=O)C(C)S3)cc1` (centres undefined): the inhibition is 57.4% (active).

Consider `O=C(Nc1cccc(-c2cccc(F)c2)c1)C1CCN(CCCn2cccn2)CC1`, for which the inhibition was 89.5% (active).

For `Cc1cc(=O)[nH]c(-n2nc(C3CC3)cc2NC(=O)C(C)(C)Oc2ccc(Cl)cc2)n1`, the inhibition is 98.2% (active).

Consider `CC(C)Oc1ccc(NC(=O)c2cc(Br)cn2C)cc1`, for which the inhibition was 23%.

Consider `CC(NC(=O)c1cccs1)c1ccc(C(F)(F)F)cc1` (centres undefined), for which the inhibition is 69.9% (active).

`CC12CCC(O)CC1=CCC1C2CCC2(C)C(O)C(=Cc3ccc([N+](=O)[O-])cc3)CC12` (centres undefined): the inhibition is -53.2%.

On to `O=S1(=O)CCN2N=C(SCc3ccc(Cl)cc3)SC2=N1`, for which the inhibition is 2.87%.

In the case of `Cc1cc(=O)[nH]c(-n2nc(C3CC3)cc2NC(=O)c2ccccc2)n1`, the inhibition was 100% (active).

`CCCc1cc(=O)[nH]c(-n2nc(C)cc2NC(=O)c2ccc3ccccc3c2)n1`: the inhibition is 102% (active).

With `c1ccc2sc(CSc3ncnc4sccc34)nc2c1`, the inhibition is 35%.

In the case of `C(=NNc1ccc2ccccc2n1)c1ccc2c(c1)OCCO2`, the inhibition is 27.8%.

Turning to `CCOc1ccc(N2C(=O)C3N=NN(Cc4cc(C)ccc4C)C3C2=O)cc1` (centres undefined), the inhibition was 61.5% (active).

For `Cc1noc(-c2ccnc(NCc3ccc(C#N)cc3)c2)n1`, the inhibition is 22.9%.

Regarding `Cc1ccc(Cn2nnc3c(SCc4cccnc4)ncnc32)cc1`, the inhibition is 58.1% (active).

As to `CCc1ccc(CNC(=O)c2cncc(Br)c2)s1`, the inhibition was 83.2% (active).

For the origin of these results see PubChem BioAssay AID1259343 (VanderVen Lab, College of Veterinary Medicine, Cornell …, 2017).
